# Results filed as inconclusive are left out. Active and inactive are the calls of the source. The calls were made as follows: active = hit-call score of the fitted dose curve at least 0.9, where 1 is the maximum; inconclusive = response in the unintended direction; inactive = score below 0.9.
# Molecular target: human Opioid Receptor Mu (Opiate Mu), OPRM1 (gene 4988) (UniProt P35372)
# Test: NVS_GPCR_hOpiate_mu: NovaScreen (NVS) G Protein-Coupled Receptor Assay for human Opioid Receptor Mu (Opiate Mu) (AID 2283290);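 also: hits lower bound tracer signal versus DMSO meaning displacement of the ligand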
# In short: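 Here, radioligand binding to CHO-extracted receptor was measured after 2.5 h using filter-based scintillation detection. Initial single-concentration screening used 25 uM in duplicate with plate controls; confirmed actives went to concentration-response testing.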
# human Opioid Receptor Mu (Opiate Mu), OPRM1 (gene 4988), sequence (P35372 whole entry, looked up): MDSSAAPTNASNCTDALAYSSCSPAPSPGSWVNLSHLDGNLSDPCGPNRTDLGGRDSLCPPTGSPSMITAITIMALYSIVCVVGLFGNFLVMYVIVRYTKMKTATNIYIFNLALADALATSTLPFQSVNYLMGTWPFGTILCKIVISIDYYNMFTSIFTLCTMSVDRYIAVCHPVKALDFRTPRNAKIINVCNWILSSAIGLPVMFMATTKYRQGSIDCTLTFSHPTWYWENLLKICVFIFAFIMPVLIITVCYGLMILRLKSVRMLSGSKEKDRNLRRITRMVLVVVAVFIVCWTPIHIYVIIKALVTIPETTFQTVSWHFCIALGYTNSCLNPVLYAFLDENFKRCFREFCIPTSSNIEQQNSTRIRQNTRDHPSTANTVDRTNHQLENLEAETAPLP
Structure (SMILES),AC50,outcome
CCn1nc(Cc2ccccc2)cc1C1CCN(C[C@H]2C[C@H](N(C)[C@@H](C(=O)O)C(C)C)C[C@@H]2c2cccc(F)c2)CC1,8.81 µM (active),
CCOc1cccc(-n2cc(C(=O)N3CCN(c4cc(C(=O)O)c5ccccc5c4)CC3)nc2-c2ccc(C)cc2)c1,23.8 µM (active),
CNS(=O)(=O)c1cc(C(=O)N2CCC(CCN3C4CCC3CC(n3c(C)nc5ccccc53)C4)(c3cccc(F)c3)CC2)c(Cl)cc1F (stereo not drawn),4.96 µM (active),
COc1cccc(-c2ccc(/C=C\CN3CCCCCC3)cc2Cl)c1,12.3 µM (active),
On1ccccc1=S,,inactive
CCOC(=O)c1ccc(C2CCC(NC[C@H](O)COc3ccc(O)c(NS(C)(=O)=O)c3)CC2)cc1 (stereo partly drawn),,inactive
CCC(C)(C)C(=O)O[C@H]1C[C@@H](C)C=C2C=C[C@H](C)[C@H](CC[C@@H]3C[C@@H](O)CC(=O)O3)[C@H]21,,inactive
CCc1cc(SCc2sc(-c3ccc(C(F)(F)F)cc3)nc2CN2CCN(c3ccc(OC)cc3)CC2)ccc1OCC(=O)O,4.54 µM (active),
CCOC(=O)COc1ccc2c(c1)CC(NCC(O)c1cccc(Cl)c1)CC2 (stereo not drawn),5.18 µM (active),
Cc1[nH]cnc1C[C@H]1CCc2c(C)c3ccccc3n2C1=O,6.29 µM (active),
O=C(O)CC(O)C(=O)O (stereo not drawn),,inactive

# Molecular target: guinea pig Serotonin, 5-Hydroxytryptamine Receptor 4 (5HT4), HTR4 (gene 100135548) (UniProt O70528)
# Sequence (O70528 whole entry, looked up): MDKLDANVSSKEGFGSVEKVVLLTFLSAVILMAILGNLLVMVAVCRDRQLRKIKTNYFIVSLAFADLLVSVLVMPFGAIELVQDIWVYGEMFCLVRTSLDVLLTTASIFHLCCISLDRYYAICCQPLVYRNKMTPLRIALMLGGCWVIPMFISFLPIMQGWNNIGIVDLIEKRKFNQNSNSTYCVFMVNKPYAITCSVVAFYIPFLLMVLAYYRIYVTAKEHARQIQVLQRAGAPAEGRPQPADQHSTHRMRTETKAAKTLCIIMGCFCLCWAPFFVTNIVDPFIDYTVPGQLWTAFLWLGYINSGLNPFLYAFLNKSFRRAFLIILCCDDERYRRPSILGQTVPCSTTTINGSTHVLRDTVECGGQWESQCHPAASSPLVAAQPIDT
# Test: NVS_GPCR_g5HT4: NovaScreen (NVS) G Protein-Coupled Receptor Assay for guinea pig Serotonin, 5-Hydroxytryptamine Receptor 4 (5HT4) (AID 2283294)
# In short: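 Guinea pig striatal membranes; radioligand competitive displacement, filtration and scintillation counting after 1 h. Primary screen in duplicate at 25 uM; actives then tested in concentration series; loss of binding signal fitted relative to DMSO.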
Structure (SMILES),AC50,outcome
CCn1nc(Cc2ccccc2)cc1C1CCN(C[C@H]2C[C@H](N(C)[C@@H](C(=O)O)C(C)C)C[C@@H]2c2cccc(F)c2)CC1,25 µM (active),
CNS(=O)(=O)c1cc(C(=O)N2CCC(CCN3C4CCC3CC(n3c(C)nc5ccccc53)C4)(c3cccc(F)c3)CC2)c(Cl)cc1F (stereo not drawn),,inactive
COc1cccc(-c2ccc(/C=C\CN3CCCCCC3)cc2Cl)c1,12.1 µM (active),
CCOC(=O)c1ccc(C2CCC(NC[C@H](O)COc3ccc(O)c(NS(C)(=O)=O)c3)CC2)cc1 (stereo partly drawn),2.57 µM (active),
Cc1[nH]cnc1C[C@H]1CCc2c(C)c3ccccc3n2C1=O,6.64 µM (active),

# Molecular target: rat Serotonin, 5-Hydroxytryptamine Receptor (5HT), Non-Selective Binding, Htr1a (gene 24473) (UniProt P19327)
# Sequence (P19327 whole entry, looked up): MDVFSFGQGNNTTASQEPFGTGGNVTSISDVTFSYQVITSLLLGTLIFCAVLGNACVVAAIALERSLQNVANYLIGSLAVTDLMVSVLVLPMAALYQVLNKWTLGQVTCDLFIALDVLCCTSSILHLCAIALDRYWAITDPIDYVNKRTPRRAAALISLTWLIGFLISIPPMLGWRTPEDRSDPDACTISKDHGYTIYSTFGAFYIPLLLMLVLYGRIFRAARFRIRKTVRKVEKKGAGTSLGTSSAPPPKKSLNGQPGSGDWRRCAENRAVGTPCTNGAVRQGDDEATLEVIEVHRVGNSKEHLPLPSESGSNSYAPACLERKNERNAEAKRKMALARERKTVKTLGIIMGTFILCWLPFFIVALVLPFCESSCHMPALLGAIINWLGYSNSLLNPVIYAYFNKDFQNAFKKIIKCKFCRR
# Test: NVS_GPCR_r5HT_NonSelective: NovaScreen (NVS) G Protein-Coupled Receptor Assay for rat Serotonin, 5-Hydroxytryptamine Receptor (5HT), Non-Selective Binding (AID 2283295)
# In short: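 Radioligand displacement on rat cortical membranes, 1 h incubation, filter-based scintillation counting. Primary duplicates at 25 uM, actives retested in concentration series; loss of signal fitted against DMSO as baseline.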
Structure (SMILES),outcome,AC50
CNS(=O)(=O)c1cc(C(=O)N2CCC(CCN3C4CCC3CC(n3c(C)nc5ccccc53)C4)(c3cccc(F)c3)CC2)c(Cl)cc1F (stereo not drawn),inactive,
CCOC(=O)COc1ccc2c(c1)CC(NCC(O)c1cccc(Cl)c1)CC2 (stereo not drawn),inactive,
Cc1[nH]cnc1C[C@H]1CCc2c(C)c3ccccc3n2C1=O,,4.63 µM (active)
O=C(O)CC(O)C(=O)O (stereo not drawn),inactive,

# Molecular target: rat Adrenergic, Alpha 1A Receptor (Adra1A), Adra1a (gene 29412) (UniProt P43140)
# Sequence (P43140 whole entry, looked up): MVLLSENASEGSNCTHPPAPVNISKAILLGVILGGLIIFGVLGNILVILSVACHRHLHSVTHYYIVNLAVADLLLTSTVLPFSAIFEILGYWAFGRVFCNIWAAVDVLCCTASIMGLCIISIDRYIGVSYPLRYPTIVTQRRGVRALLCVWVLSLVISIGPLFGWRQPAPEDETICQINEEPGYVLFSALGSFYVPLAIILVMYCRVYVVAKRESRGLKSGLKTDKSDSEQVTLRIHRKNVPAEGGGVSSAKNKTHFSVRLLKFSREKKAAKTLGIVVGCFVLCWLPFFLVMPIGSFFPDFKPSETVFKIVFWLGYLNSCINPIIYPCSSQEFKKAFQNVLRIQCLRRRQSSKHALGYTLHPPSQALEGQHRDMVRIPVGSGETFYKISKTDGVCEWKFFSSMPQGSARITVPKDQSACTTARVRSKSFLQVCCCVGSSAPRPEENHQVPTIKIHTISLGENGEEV
# Test: NVS_GPCR_rAdra1A: NovaScreen (NVS) G Protein-Coupled Receptor Assay for rat Adrenergic, Alpha 1A Receptor (Adra1A) (AID 2283296)
# In short: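 Rat cortical membranes pretreated with chlorethyl clonidine; competitive radioligand displacement, 1 h. Filter-based scintillation counting. Primary screen in duplicate at 25 uM, actives followed in concentration series.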
Structure (SMILES),AC50,outcome
CNS(=O)(=O)c1cc(C(=O)N2CCC(CCN3C4CCC3CC(n3c(C)nc5ccccc53)C4)(c3cccc(F)c3)CC2)c(Cl)cc1F (stereo not drawn),14.9 µM (active),
COc1cccc(-c2ccc(/C=C\CN3CCCCCC3)cc2Cl)c1,,inactive
COCCOc1cc2cc(C(=O)NC3CCN(C(C)C)CC3)n(CC(=O)Nc3ccc(Cl)cn3)c2cn1,14.7 µM (active),
CCOC(=O)c1ccc(C2CCC(NC[C@H](O)COc3ccc(O)c(NS(C)(=O)=O)c3)CC2)cc1 (stereo partly drawn),11.5 µM (active),
Cc1[nH]cnc1C[C@H]1CCc2c(C)c3ccccc3n2C1=O,8.9 µM (active),

# Test system: rat Adrenergic, Alpha 1B Receptor (Adra1B), gene 24173
# Test: NVS_GPCR_rAdra1B: NovaScreen (NVS) G Protein-Coupled Receptor Assay for rat Adrenergic, Alpha 1B Receptor (Adra1B) (AID 2283297)
# In short: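 Rat liver membranes, radioligand displacement with filter-based scintillation detection, 1 h incubation. Primary screen in duplicate at 25 uM; actives retested in concentration series; activity relative to DMSO.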
Structure (SMILES),AC50,outcome
CNS(=O)(=O)c1cc(C(=O)N2CCC(CCN3C4CCC3CC(n3c(C)nc5ccccc53)C4)(c3cccc(F)c3)CC2)c(Cl)cc1F (stereo not drawn),2.1 µM (active),
COc1cccc(-c2ccc(/C=C\CN3CCCCCC3)cc2Cl)c1,18.7 µM (active),
COCCOc1cc2cc(C(=O)NC3CCN(C(C)C)CC3)n(CC(=O)Nc3ccc(Cl)cn3)c2cn1,15.3 µM (active),
CCc1cc(SCc2sc(-c3ccc(C(F)(F)F)cc3)nc2CN2CCN(c3ccc(OC)cc3)CC2)ccc1OCC(=O)O,,inactive
Cc1[nH]cnc1C[C@H]1CCc2c(C)c3ccccc3n2C1=O,11.9 µM (active),

# Molecular target: rat Adrenergic Receptor, Beta (Adrb), Non-selective Binding, Adrb1 (gene 24925) (UniProt P18090)
# Sequence (P18090 whole entry, looked up): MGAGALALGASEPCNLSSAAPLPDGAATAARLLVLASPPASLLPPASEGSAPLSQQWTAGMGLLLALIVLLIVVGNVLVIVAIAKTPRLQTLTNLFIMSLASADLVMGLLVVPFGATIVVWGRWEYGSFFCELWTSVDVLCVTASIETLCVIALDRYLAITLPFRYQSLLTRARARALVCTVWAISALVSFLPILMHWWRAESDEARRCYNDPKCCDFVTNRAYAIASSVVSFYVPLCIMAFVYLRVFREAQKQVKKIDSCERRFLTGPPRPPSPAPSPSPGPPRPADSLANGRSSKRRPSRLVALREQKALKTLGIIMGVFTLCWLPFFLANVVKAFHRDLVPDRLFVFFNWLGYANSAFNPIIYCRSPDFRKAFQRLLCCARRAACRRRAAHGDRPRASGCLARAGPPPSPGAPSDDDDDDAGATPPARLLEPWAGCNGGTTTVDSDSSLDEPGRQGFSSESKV
# Test: NVS_GPCR_rAdrb_NonSelective: NovaScreen (NVS) G Protein-Coupled Receptor Assay for rat Adrenergic Receptor, Beta (Adrb), Non-selective Binding (AID 2283298)
# In short: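 Non-selective beta-adrenergic radioligand binding in rat cortical membranes, 1 h incubation, filter-based scintillation read-out. Primary screen 25 uM in duplicate; hits retested in concentration-response up to 50 uM, DMSO baseline.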
Structure (SMILES),outcome,AC50
CCn1nc(Cc2ccccc2)cc1C1CCN(C[C@H]2C[C@H](N(C)[C@@H](C(=O)O)C(C)C)C[C@@H]2c2cccc(F)c2)CC1,inactive,
CCOC(=O)c1ccc(C2CCC(NC[C@H](O)COc3ccc(O)c(NS(C)(=O)=O)c3)CC2)cc1 (stereo partly drawn),,8.67 µM (active)
Cc1[nH]cnc1C[C@H]1CCc2c(C)c3ccccc3n2C1=O,,4.78 µM (active)

# Reference: PubChem BioAssay (EPA / NIEHS)
